AMA1-RON2 inh: inhibitors of Plasmodium falciparum AMA1-RON2 interaction; AID 720542; Potency, µM (highest dose often 58.2 µM), for the others: at the highest dose activity change, negative = inhibition, usual class: inhibitors; AlphaScreen AMA1-biotinylated RON2 peptide binding; 360,000 tested, 0.2% active;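 note: 0% = vehicle wells and -100% = peptide control; nearly all actives have a fitted effect of over 45% in size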
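AMA1 (3D7) with his tag at 25 nM final met compounds first, then biotinylated RON2 peptide at 25 nM; detection used donor plus acceptor beads, 10 µg/mL apiece, read by AlphaScreen after 30 min at room temperature.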
Pf growth 96h: P. falciparum growth inhibition at 96 hour, primary screen for plastid delayed-death inhibitors | P. falciparum luciferase reporter growth, 96 h | 320,000 tested, 6.9% active | AID 504834 | Potency, µM (series often up to 28.7 µM), without a hit: at the highest dose activity change, negative = inhibition, usual class: inhibitors; note: % is set by controls: 0 for no effect and ±100 for the full control effect
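Infected RBCs, 2% Hct / 0.05% parasitemia final; luciferase-reporter P. falciparum; cpd 96 h, 37 C, 5% CO2; luciferase detection reagent; luminescence.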
HCV inh: inhibitors of hepatitis C virus infection. Huh7.5.1 HCVcc-Cre infection, luciferase reporter, 44 h. Potency, µM (top dose mostly 41.8 µM), for the others: at the highest dose activity change, negative = inhibition, actives largely listed as inhibitors. 340,000 tested, 3.4% active. AID 651820; note: % is set by controls: 0 for no effect and ±100 for the full control effect
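Antiviral activity was scored by luciferase reporter output from cells infected with HCVcc-Cre (~0.5 moi) in presence of compound, 44 h infection period, cells seeded 1,000/well 4 h prior.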
NS1 inh: blocks influenza NS1 protein function. Potency, µM (doses to about 46.1 µM), for the others: at the highest dose activity, positive = more growth. 270,000 tested, 0.4% active; calls by dose curve; note: actives are rising curves; nearly all actives have a fitted effect of over 50% in size
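Compounds were scored for reversing the slow growth caused by influenza A NS1 in S. cerevisiae, measured by optical density at 600 nm. Assay medium contained 2% galactose at pH 6.0; NS1-free yeast of the same strain were the positive control.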
Pf growth 48h: inhibits P. falciparum growth in the first generation, 48 h. P. falciparum luciferase growth in erythrocytes, 48 h. Potency, µM (top dose mostly 28.7 µM), for the others: at the highest dose activity change, negative = inhibition, actives largely listed as inhibitors. 310,000 tested, 5.9% active. AID 504832; note: % is set by controls: 0 for no effect and ±100 for the full control effect
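Luciferase-expressing P. falciparum in infected erythrocytes (2% hematocrit, 0.1% parasitemia final) in RPMI 1640/0.5% Albumax were exposed to compound for 48 hours at 37 C, 5% CO2; growth read as luminescence.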
SARS PLP yeast: inhibitors of SARS-CoV papain-like protease in yeast. Potency, µM (doses to about 32.9 µM), inactives show at the top dose activity, positive = growth rescue, actives largely listed as activators. S. cerevisiae expressing SARS-CoV PLpro, growth rescue. 330,000 tested, 0.19% active; calls by dose curve; note: 0% is about no effect; nearly all actives have a fitted effect of over 55% in size
Starred values were filed as active, the others as inactive; ? = inconclusive; . = not tested or not shown; [ ] = remark or other dose. A selection: hits, their analogues and other compounds. The true share with any hit is near 12%. Unless noted, calls come from the whole dose curve; as a rule, active = well fitted curve in the direction sought with a large enough effect; inconclusive = small, poorly fitted or top-dose-only effect, or another doubt; inactive = no such curve, though single readings can be large; an effect the other way counts as inactive or inconclusive. Potency is the fitted concentration of half-maximal effect.

SMILES	AMA1-RON2 inh	Pf growth 96h	HCV inh	NS1 inh	Pf growth 48h	SARS PLP yeast
FC(F)(F)c1cc(-c2cccs2)nc(-n2cc(Cl)cn2)n1	-17.1%	?	10µM*	-0.3%	.	2.1%
CCNC(=S)N1N=C2c3ccccc3CCC2C1c1ccc(F)cc1 (configuration not stated)	-18.0%	2.62µM*	?	1.1%	7.38µM*	-0.2%
CN1CCN(CCCNC(=O)c2ccc(/C=C3\Sc4ccccc4N(Cc4ccccc4F)C3=O)cc2)CC1	-12.0%	-3.9%	10µM*	.	?	-1.8%
O=C1C2C3C=CC(C2C(=O)N1c1cccc(O)c1)C1C2C(=O)N(c4cccc(O)c4)C(=O)C2C31 (configuration not stated)	-4.9%	47.4%	-8.9%	.	-11.0%	1.1%
COC(=O)Cn1cnc2c(Cl)nc(F)nc21	5.4%	.	5.62µM*	.	.	2.5%
CCCOc1ccc(N2CC(C(=O)NC3=NCCS3)CC2=O)cc1 (configuration not stated)	-5.5%	?	2.1%	.	5.0%	2.2%
Cc1cc(Br)c(NC(=O)CCNC(=O)OCc2ccccc2)cc1C	0.8%	-16.0%	?	-9.8%	0.0%	-12.6%
CCOc1ccc(S(=O)(=O)n2cnc3cc(C)c(C)cc32)cc1	14.9%	7.7%	10µM*	-21.8%	3.1%	?
COc1ccc(NC2CCCN(C(=O)CCc3ccncc3)C2)cc1OC (configuration not stated)	8.8%	-22.6%	13.4%	29.5%	0.0%	-6.4%
Cc1ccc(-c2nn(-c3ccccc3)cc2CSC(=N)N)cc1	9.0%	1.65µM*	?	-6.0%	?	-0.4%
C=CCn1c(SCc2cc(C(C)=O)ccc2OCC)nc2ccccc2c1=O	0.0%	5.86µM*	?	24.3%	?	-6.7%
COc1ccc(O)c(CN2CCCC(C(=O)c3ccccc3SC)C2)c1 (configuration not stated)	?	16.2%	11.2µM*	1.3%	5.22µM*	-1.9%
CN1CCN(Cc2cc(=O)n3ccsc3n2)CC1	19.1%	?	5.5%	-3.4%	-4.6%	2.2%
Cc1ccc(C2CC(=O)c3cnc(N4CCN(c5ccccc5)CC4)nc3C2)cc1 (configuration not stated)	8.3%	.	-5.0%	-14.9%	-0.5%	-0.1%
COc1ccccc1-c1cc2nc(C)c(CCC(=O)NC(C)CCc3ccco3)c(C)n2n1 (configuration not stated)	-10.2%	-21.8%	?	3.4%	.	3.4%
COCC(C)N1C(=O)Cc2c1nc(N)c1c(N)nc(N3CCN(c4ccccc4F)CC3)c(C#N)c21 (configuration not stated)	50.4%	1.31µM*	?	.	5.86µM*	-1.9%
CC(C)(C)c1cc(-n2ccnc2)n2ncc(-c3ccc(Cl)cc3)c2n1	9.4%	55.8%	15.6%	9.8%	80.1%	8.1%
COc1cc(/C=C2/C(=O)NN(c3cccc(C)c3)C2=O)ccc1OC(=O)c1ccco1	-17.1%	4.15µM*	22.6%	-2.2%	12.0%	15.6%
C/C(=C/c1ccccc1)C(=O)N1CCN(c2ccc(F)cc2)CC1	-4.2%	0.0%	-1.0%	-10.4%	-15.4%	2.9%
Cc1cc(-c2ccccc2)nc(N(C)NC(=O)c2cccc(C(F)(F)F)c2)c1S(C)(=O)=O	-0.6%	3.7µM*	-3.7%	1.4%	.	-0.8%
O=C(Cn1cnc(S(=O)(=O)N2CCCC2)c1)Nc1cccc(F)c1	10.9%	?	-1.7%	-7.9%	16.5%	0.4%
COC(=O)C1=C(c2ccccc2OCc2ccccc2)C[C@@H]2CC[C@H]1N2C(=O)NCc1ccc(C(C)(C)C)cc1	-8.9%	?	?	.	6.57µM*	1.7%
N#CCc1c(C#N)c(N)nc(N2CCN(c3ccc(F)cc3)CC2)c1C#N	7.9%	.	?	10.8%	9.28µM*	-1.5%
CCN(Cc1nc2ccccc2c(=O)[nH]1)C(=O)c1cc2c(s1)CCCCC2	69.2%	8.4%	0.1%	.	-0.6%	2.0%
COc1ccc2ccccc2c1CNC(C)c1ccccc1 (configuration not stated)	-17.1%	?	5.62µM*	-40.8%	-53.2%	1.2%
SMILES	AMA1-RON2 inh	Pf growth 96h	HCV inh	NS1 inh	Pf growth 48h	SARS PLP yeast
CC(=O)Nc1c(C(N)=O)oc2ccc(Cl)cc12	2.7%	-0.3%	1.8%	4.5%	22.4%	2.6%
O=C(c1ccc2c3c(cccc13)CC2)C1CCCN(Cc2cccnc2)C1 (configuration not stated)	?	?	22.4µM*	-0.5%	1.65µM*	-0.5%
COc1ccc(CN2CCN(C(=O)CCC(=O)Nc3nnc(C(F)(F)F)s3)CC2)cc1F	-6.3%	?	-15.2%	-1.4%	-8.7%	-6.2%
NC(N)=NC(=O)c1nc(Cl)c(N)nc1N	28.2%	?	?	1.2%	3.79µM*	-3.3%
CCN(CC)CCCNc1oc(-c2ccccc2[N+](=O)[O-])nc1C#N	104.8%	2.62µM*	26.0%	-1.2%	?	-1.0%
COc1ccccc1N1CCN(CC(O)COc2cccc3ccccc23)CC1 (configuration not stated)	12.5%	?	-39.2%	-2.8%	?	-6.3%
COc1ccc(C)cc1NC(=O)CSc1nnc(COc2ccccc2)n1Cc1ccco1	-2.6%	10.4µM*	-27.5%	-74.9%	?	-2.5%
CCC1CCCCN1CCCNC(=O)Cn1c(=O)c2cccn2c2cccnc21 (configuration not stated)	-10.2%	-3.5%	-4.7%	0.0%	38.8%	?
CC(C)(C)n1nc2c(c1NC(=O)C1CC(=O)N(c3ccc(Cl)cc3)C1)CS(=O)(=O)C2 (configuration not stated)	-1.6%	?	8.3%	6.3%	-15.4%	-1.5%
CC(=O)Nc1c(C(=O)O)oc2ccc(Cl)cc12	-0.5%	2.62µM*	19.4%	4.6%	-3.5%	4.8%
NC(=O)C1CCN(c2cc(Cl)ccc2[N+](=O)[O-])CC1	-5.5%	5.6%	22.4%	11.6%	-5.1%	1.3%
CCOC(=O)/C(N=Nc1c(C)n(C)n(-c2ccccc2)c1=O)=C(/O)c1ccccc1	62.6%	9.8%	2.5%	.	-17.2%	0.7%
Oc1ccc(N2CCN(c3ccnc4cc(Cl)ccc34)CC2)cc1	-17.7%	2.33µM*	-24.9%	7.4%	3.29µM*	-12.7%
C(#Cc1ccccc1)C[N+]1(CC#Cc2cccc3ccccc23)CCCC1	-1.0%	?	?	-7.6%	2.62µM*	-9.2%

High-throughput results (PubChem BioAssay)
